What all share (test): NCI-60 one-dose screen, 48 h (100 = growth as untreated, 0 = no growth, -100 = all killed)
In one assay the test system is T-47D breast. The note with it: 10 µM.
Another assay deals with MDA-MB-435 melanoma. Conditions: 10 µM.
The next assay has as its system SW-620 colon. The note with it: 10 µM.
A further assay deals with MCF7 breast.
A further assay concerns HCT-116 colon. The note with it: 10 µM.
Another assay concerns HCC-2998 colon. Conditions: 10 µM.
The next assay has as its system KM12 colon. Conditions: 10 µM.

“And” between values parts separate entries of the source, which are not always exact repeats. Equal values may be shown once. This is part of a sample that, as a whole, favours compounds with a hit. Of some 83,000 tested, about 20% had one in any assay.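 Results are percent growth after 48 hours of single-concentration exposure. 100 means growth as in untreated cells, lower positive values show inhibition; negative values down to -100 show cell death.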 The source made the active and inactive calls. How the source made its calls: active means growth percent below 10; inactive means the rest.

As to `O=C1C=C(O)c2ccccc2C1=O.[Ag]`, the growth was 79.5% (inactive) in the assay with T-47D breast; 111% (inactive) with MDA-MB-435 melanoma; 106% (inactive) in the assay with SW-620 colon; 95.7% (inactive) with MCF7 breast (10 µM); 111% (inactive) with HCT-116 colon; 88.8% (inactive) in the assay on HCC-2998 colon. The growth in the assay with KM12 colon is 96.4% (inactive).
As for `OCC1OC(n2cnc3c(=S)nc[nH]c32)C(O)C1O` (configuration not stated), the growth was 100% (inactive) and 57.7% (inactive) in the assay on T-47D breast; 106% (inactive) and 35.3% (inactive) with MDA-MB-435 melanoma; 104% (inactive) and 76.6% (inactive) with SW-620 colon; 108% (inactive) and 20.9% (inactive) in the assay on MCF7 breast (10 µM); 117% (inactive) and 39.8% (inactive) in the assay on HCT-116 colon; 100% (inactive) and 45.5% (inactive) in the assay with HCC-2998 colon. Further, in the assay with KM12 colon, the growth was 108% (inactive) and 60.4% (inactive).
With `Nc1c2ccccc2nc2ccccc12`, the growth was 13.3% (inactive) and 30.4% (inactive) and 32.3% (inactive) in the assay on T-47D breast; 6.39% (active) and 30% (inactive) and 48.5% (inactive) with MDA-MB-435 melanoma; 2.21% (active) and 14.3% (inactive) and 26.8% (inactive) in the assay with SW-620 colon; 2.34% (active) and 7.36% (active) and 9.98% (active) in the assay on MCF7 breast (10 µM); 7.6% (active) and 17.9% (inactive) and 18.2% (inactive) with HCT-116 colon; 37.9% (inactive) and 24.7% (inactive) and 40.8% (inactive) in the assay on HCC-2998 colon. Moreover, the growth in the assay on KM12 colon was 19.1% (inactive) and 46.2% (inactive).
Take `Nc1nc(=S)c2ncn(C3OC(CO)C(O)C3O)c2[nH]1` (configuration not stated): the growth with T-47D breast was 121% (inactive) and 35.2% (inactive); in the assay with MDA-MB-435 melanoma, 109% (inactive) and 17.7% (inactive); in the assay with SW-620 colon it was 107% (inactive) and 35.9% (inactive); in the assay on MCF7 breast (10 µM), 123% (inactive) and 9.98% (active); with HCT-116 colon it was 107% (inactive) and 17.3% (inactive); in the assay with HCC-2998 colon it was 109% (inactive) and 23% (inactive). For the same compound, the growth in the assay on KM12 colon was 104% (inactive) and 19.8% (inactive).
With `N=S(c1ccccc1[N+](=O)[O-])c1ccccc1[N+](=O)[O-]`, the growth in the assay on T-47D breast is -2.34% (active); with MDA-MB-435 melanoma it was 62.1% (inactive); with SW-620 colon it was 17.9% (inactive); in the assay on MCF7 breast (10 µM) it was -53.7% (active); with HCT-116 colon, 5.85% (active); with HCC-2998 colon, 90.4% (inactive). For the same compound, the growth in the assay with KM12 colon is 88.8% (inactive).
In the case of `CC1=CC(C)=Nc2ccc(Cl)cc2N1`, the growth was 102% (inactive) with T-47D breast; 107% (inactive) with MDA-MB-435 melanoma; 98.8% (inactive) in the assay on SW-620 colon; 101% (inactive) in the assay with MCF7 breast (10 µM); 100% (inactive) in the assay on HCT-116 colon; 103% (inactive) with HCC-2998 colon. Besides, the growth in the assay on KM12 colon was 100% (inactive).
With `O=C1C=CC(=CC=C2C=CN(CCCCCCCCCCCO)C=C2)C=C1`, the growth in the assay on MDA-MB-435 melanoma was 18.9% (inactive); in the assay on SW-620 colon, 41.9% (inactive); in the assay with MCF7 breast (10 µM), 8.64% (active); with HCT-116 colon, 23.3% (inactive); in the assay with HCC-2998 colon, 57.9% (inactive); with KM12 colon, 24.2% (inactive).
For `NNc1c2ccccc2nc2ccccc12`, the growth is 74.6% (inactive) in the assay on T-47D breast; 49.4% (inactive) in the assay on MDA-MB-435 melanoma; 43.9% (inactive) in the assay on SW-620 colon; 40.1% (inactive) with HCT-116 colon; 57.1% (inactive) in the assay with HCC-2998 colon; 36.7% (inactive) in the assay with KM12 colon.
`CCC(C)(C)c1cc(O)c(C(C)(C)CC)cc1O`: the growth in the assay with T-47D breast was 60.3% (inactive); in the assay with MDA-MB-435 melanoma it was 27.7% (inactive); in the assay with SW-620 colon, 31.8% (inactive); in the assay with MCF7 breast (10 µM) it was 18.4% (inactive); in the assay on HCT-116 colon, 16.6% (inactive); in the assay with KM12 colon, 55.3% (inactive).
Turning to `O=C(/C=C/c1ccccn1)c1ccccc1`, the growth is 66.9% (inactive) with T-47D breast; 52.4% (inactive) with MDA-MB-435 melanoma; -51.3% (active) in the assay with SW-620 colon; 15% (inactive) in the assay with MCF7 breast (10 µM); -90.8% (active) in the assay with HCT-116 colon; 62.9% (inactive) in the assay with HCC-2998 colon. In addition, the growth in the assay with KM12 colon was 7.87% (active).
Turning to `Cc1cc(O)c(C(C)C)cc1Cl`, the growth with T-47D breast was 98.8% (inactive); in the assay with MDA-MB-435 melanoma, 99.2% (inactive); in the assay with SW-620 colon, 105% (inactive); in the assay with MCF7 breast (10 µM), 104% (inactive); in the assay on HCT-116 colon, 98.9% (inactive); in the assay with HCC-2998 colon, 101% (inactive). Besides, the growth in the assay with KM12 colon was 112% (inactive).
With `CN(C)C(=S)SC(=S)N(C)C`, the growth in the assay on T-47D breast is 67% (inactive) and 96.3% (inactive); in the assay with MDA-MB-435 melanoma, 94.6% (inactive) and 93% (inactive); in the assay with SW-620 colon it was 102% (inactive) and 96% (inactive); with MCF7 breast (10 µM), 35.3% (inactive) and 71.2% (inactive); in the assay with HCT-116 colon it was 87% (inactive) and 67.7% (inactive); in the assay with HCC-2998 colon, 96.7% (inactive) and 107% (inactive). The growth with KM12 colon was 110% (inactive) and 97.3% (inactive).
Turning to `CC(=O)OCC(OC(C)=O)C(OC(C)=O)C(OC(C)=O)C(OC(C)=O)C(/C=N/Nc1ccccc1)=N/Nc1ccccc1` (configuration not stated), the growth in the assay on MDA-MB-435 melanoma is 65.6% (inactive); with SW-620 colon, 49.7% (inactive); with MCF7 breast (10 µM), 44.1% (inactive); in the assay with HCT-116 colon it was 64.1% (inactive); in the assay with HCC-2998 colon, 91.2% (inactive); in the assay with KM12 colon it was 45.3% (inactive).
With `CCCCCCCCCCCC[N+](C)(C)Cc1ccccc1`, the growth in the assay on T-47D breast was 14.2% (inactive); in the assay with MDA-MB-435 melanoma, 11.7% (inactive); in the assay on SW-620 colon, 45.2% (inactive); in the assay on MCF7 breast (10 µM) it was 15.1% (inactive); in the assay on HCT-116 colon, 21.5% (inactive); with HCC-2998 colon it was 17.8% (inactive). The growth in the assay with KM12 colon was -63.7% (active).
Consider `CC(C)C1=C(O)C2=C(C(=O)C1=O)C1(C)CCCC(C)(C)C1CC2O` (configuration not stated), for which the growth in the assay with MCF7 breast (100 µM) is -23.1% (active) and -78.3% (active).
In the case of `Cc1nc(N=C(N)N)nc2ccc3ccccc3c12`, the growth in the assay with T-47D breast is -10.6% (active); with MDA-MB-435 melanoma it was -4.72% (active); with SW-620 colon it was 9.65% (active); in the assay with MCF7 breast (10 µM) it was -18.1% (active); with HCT-116 colon it was 5.64% (active); in the assay with HCC-2998 colon, 13.3% (inactive). Also, the growth with KM12 colon is -9.2% (active).

Source of the values: PubChem BioAssay (NCI).
